High-throughput results from PubChem.
D1 antagonist: antagonists of human D1 dopamine receptor | hit rate 3.2% among 360,000 | P21728 | HEK293 TREx D1 cells, calcium flux, dopamine EC80; stronger effect = lower value | AID 504652 | activity change, negative = inhibition, % at 10 µM; in the data active = activity change below about -30%; note: % is set by controls: 0 for no effect and ±100 for the full control effect
Target sequence (P21728 whole entry, looked up): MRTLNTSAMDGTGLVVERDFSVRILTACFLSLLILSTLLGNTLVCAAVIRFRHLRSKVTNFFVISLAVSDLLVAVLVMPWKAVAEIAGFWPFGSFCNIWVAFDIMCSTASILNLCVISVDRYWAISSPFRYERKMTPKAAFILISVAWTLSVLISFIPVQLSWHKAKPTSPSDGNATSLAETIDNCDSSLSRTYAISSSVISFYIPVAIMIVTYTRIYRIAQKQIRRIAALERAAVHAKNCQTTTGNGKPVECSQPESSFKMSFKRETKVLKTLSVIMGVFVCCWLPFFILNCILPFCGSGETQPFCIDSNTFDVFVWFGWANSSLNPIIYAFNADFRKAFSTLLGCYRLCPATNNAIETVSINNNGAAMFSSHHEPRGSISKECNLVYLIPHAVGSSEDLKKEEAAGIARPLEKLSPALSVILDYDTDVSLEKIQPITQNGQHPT
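Tetracycline-induced HEK293 T-REx cells with force-coupled D1 receptor were loaded with a no-wash calcium dye. Compound was added after a 10 s baseline and read kinetically for 180 s; EC80 dopamine was then added and calcium flux followed another 180 s.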
D3 antag: antagonists of human D3 dopamine receptor | D3R cells, DiscoveRx beta-arrestin luminescence, antagonist mode; stronger effect = lower value | max response, negative = inhibition, % | hit rate 2.5% among 360,000 | AID 652054; in the data active = max response below about -50%; inconclusive = no clear call, values can overlap the other calls; note: % is set by controls: 0 for no effect and ±100 for the full control effect
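Cells plated overnight at 1500 cells/well, then exposed to library compounds with dopamine controls for 90 minutes at 37 degrees C. DiscoveRx reagent added for 30–60 minutes at room temperature; luminescence read, quantitative HTS format.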
D3 ag: agonists of human D3 dopamine receptor | P35462 | D3R DiscoveRx beta-arrestin cells, luminescence, 90 min | max activation, % | hit rate 0.58% among 410,000; in the data active = max activation above about 30%; note: 0% is about no effect
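Agonist-mode cell screen: cells plated at 1500/well and incubated overnight at 37 °C, then exposed to library compounds for 90 min at 37 °C. Detection reagent was added for 30–60 min at room temperature, and luminescence was read.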
D1 ag: activates the human D1 dopamine receptor | P21728 | HEK293 T-REx D1 cells, calcium flux, agonist mode | activation, % at 2 µM | hit rate 1% among 360,000 | AID 504660; in the data active = activation above about 30%; note: 0% is about no effect
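Tetracycline-induced HEK293 TREx D1 cells, force-coupled to calcium signalling, were dye-loaded with a no-wash calcium kit. Compound was pin-added after a 10 s baseline. Fluorescence was read kinetically at 1 cycle/s for 180 s, with calcium rises flagged as agonism.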
D1 potentiator: potentiators of human D1 dopamine receptor | hit rate 0.036% among 360,000 | potentiation, % at 10 µM | AID 504651 | HEK293 TREx D1 cells, calcium flux, dopamine EC20 potentiation; in the data active = potentiation above about 30%; note: 0% is about no effect
BCR signal inh: blocks chronic active B-cell receptor signaling | Potency, µM (series often up to 46.1 µM), without a hit: at the top dose activity change, negative = inhibition, actives largely listed as inhibitors | AID 493014 | hit rate 0.05% among 340,000 | ABC-DLBCL IkBa-CBG/CBR reporter, luminescence ratio, 4 h; active = well fitted inhibition curve with a large enough effect in the signal ratio, with a control signal flat, not every such curve was filed as active; inconclusive = small, poorly fitted or top-dose-only effect, or effect the other way, or a change in a side signal; the % refers to the signal ratio;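 note: potency is the fitted concentration of half-maximal effect; plate controls were basal doxycycline-induced cells for no effect and cells given 10 µM MG132 for full effect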
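TMD8 ABC-DLBCL cells carrying doxycycline-inducible green luciferase fused to IkappaBalpha plus unfused red luciferase were exposed to compounds (up to 46 uM) for 4 hrs at 37C. Activity came from the overlap-corrected green/red luminescence ratio.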
Active calls of the source: *; u = inconclusive; x = no result shown; ! = not active in a repeat. Hits are enriched below; roughly 6% of the tested compounds scored in any of these assays.

SMILES	D1 antagonist	D3 antag	D3 ag	D1 ag	D1 potentiator	BCR signal inh
CCN(CCCc1ccccc1)CCCc1ccccc1	-18.8	-96.3*	-83.8	21.7	-5.0	-4.8%
CCC(=O)Oc1ccc2c(c1)CC[C@@H]1[C@@H]2CC[C@]2(C)[C@@H](OC(=O)CC)CC[C@@H]12	x	x	5.9	x	x	x
CN(Cc1ccccc1)Cc1c[nH]c2ccccc12	-61.5*	-82.0*	0.9	7.5	-13.7	7.1%
N#C/C(=C/c1ccc(C(=O)O)cc1)C(=O)NCc1ccccc1	-4.7	-9.7	6.9	3.5	-9.6	5.9%
O=C(NCCS(=O)(=O)NCCc1ccccc1)c1ccc2c(c1)OCO2	-1.9	0.0	-9.0	-0.7	-3.0	u
CCCS(=O)(=O)NC(=O)C1(C)CCN(C(=O)c2oc3ccccc3c2C)C1 (stereo unspecified)	x	5.8	4.4	x	x	x
COc1cc2c(cc1OC)CN(Cc1ccccc1)CC2	14.2	-23.8	-26.7	2.7	-5.8	-0.8%
CCOC(=O)C1CCCN(c2c(N3CCC(N4CCCCC4)CC3)c(=O)c2=O)C1 (stereo unspecified)	-33.1*	-23.2	-8.7	2.5	x	24.6%
CC1CC(C)CN(CCCOc2ccccc2[N+](=O)[O-])C1 (stereo unspecified)	-3.4	u	-7.4	7.4	-2.9	1.7%
O=C(CNC(=O)c1ccncc1)OC(C(=O)Nc1cc(C(F)(F)F)ccc1Cl)c1ccccc1 (stereo unspecified)	21.3	x	x	1.3	4.7	x
COC(=O)c1c(N)nc(C)n1-c1ccc(OC)cc1	-13.6	-15.3	-1.1	3.9	41.4*	2.2%
COC(=O)c1ccc2nc(-c3cccc(Br)c3)c(Cc3ccccc3)n2c1	x	45.1	2.5	x	x	x
CCC(=O)c1cc(F)ccc1OCC(=O)N1CCN(c2ccc(F)cc2)CC1	-33.8*	10.5	-2.6	6.5	-7.8	-27.0%
O=C(Nc1cccc(C(=O)N2CCCc3ccccc32)c1)c1ccccc1	-36.9*	-10.4	1.3	0.8	-8.1	-5.4%
CC1(C(=O)NS(=O)(=O)c2cccc(Cl)c2)CCN1C(=O)CC1CC1 (stereo unspecified)	x	0.0	52.3*	x	x	x
CCN(CC)S(=O)(=O)c1cccc(NC(=O)COC(=O)c2n[nH]c(=O)c3ccccc23)c1	-31.6*	12.3	11.7	4.5	-5.1	-9.6%
CC1C(=O)N(Cc2cn(Cc3ccco3)nn2)CCS(=O)(=O)N1Cc1ccc(-c2ccncc2)cc1 (stereo unspecified)	x	6.5	-1.8	x	x	x
Cc1ccc(CN2C(=O)C(CC(C)C)Nc3ncnc(N4CCN(c5ccccn5)CC4)c32)cc1 (stereo unspecified)	-2.3	-88.4*	-50.3	2.9	-5.2	-2.5%
COc1ccc(CCC(=O)Nc2ccc(-c3noc(-c4ccc(OC)c(OC)c4)n3)cc2)cc1	-11.9	47.6	26.0	10.2	0.5	u
COc1ccc(C(=O)N2CCc3cc(OC)c(OC)cc3C2COc2ccccc2OC)cc1 (stereo unspecified)	-17.7	x	-4.6	5.0	-2.5	u
CCN(C(=O)CSc1nc2ccccc2n1Cc1ccc(C(=O)OC)cc1)c1ccccc1	-1.0	x	-17.9	7.7	-0.1	x
C=CCc1cccc2cc(-c3nc4ccc(C)cc4[nH]3)c(=O)oc12	-41.9*	x	3.6	65.7*	2.9	u
Cc1cn2c(=O)c(S(=O)(=O)Nc3ccc(F)cc3F)c(C)nc2s1	-8.5	x	2.5	1.0	-5.7	x
Cc1ccc(C(=O)N/N=C\c2c(C)nn(-c3ccccc3)c2Cl)cn1	3.2	-3.5	0.6	3.0	-0.1	u
CCOC(=O)C1CCN(Cc2ccc(C(=O)OC)cc2)CC1	2.2	-52.8*	-32.7	-1.9	-3.1	4.5%
SMILES	D1 antagonist	D3 antag	D3 ag	D1 ag	D1 potentiator	BCR signal inh
CCCc1cc(NCCOCCO)n2c(nc3ccccc32)c1C#N	x	-57.3*	4.8	x	x	x
Cc1ccc(NC(=O)Cn2cc(S(=O)(=O)c3ccccc3)c(=O)c3cc4c(cc32)OCO4)cc1	2.9	x	0.7	-2.2	2.8	x
COc1cc(CNc2ccc3[nH]c(=O)[nH]c3c2)cc(Br)c1OCc1ccc(F)cc1	-5.5	13.5	32.9*!	0.7	-1.4	5.5%
CCCn1c(=N)n(CC(=O)OCC)c2ccccc21	-2.4	7.4	2.8	2.5	-11.0	0.2%
COc1ccc(NC(=O)c2cc(-c3cc(Cl)ccc3OC)n[nH]2)cc1OC	x	27.4	5.5	x	x	x
CC1=C(C(=O)Nc2ccccc2C)C(c2cccnc2)n2nc(SCc3ccccc3)nc2N1 (stereo unspecified)	-37.7*	x	6.8	3.3	-5.0	-12.4%
CSc1ccc(CCNC(=O)c2csc3c2CCCCC3)cc1	-37.9*	x	-3.5	11.6	-1.4	x
O=S(=O)(c1ccccc1)N1CCN(C(=S)Nc2ccc(F)cc2)CC1	0.2	12.8	1.8	3.2	-2.2	-5.2%
COc1ccc(CCNc2oc(COc3ccc(Br)cc3)nc2C#N)cc1OC	-32.5*	6.9	1.9	1.6	x	u
O=C(O)c1ccc2oc(=O)c(S(=O)(=O)c3ccc(F)cc3)cc2c1	5.4	-2.7	0.7	2.1	-0.5	0.3%
CCCc1nc2ccccc2c(C(=O)OCC(=O)Nc2ccc(S(=O)(=O)N3CCOCC3)cc2)c1CC	x	35.5	31.6*	5.2	-1.8	u
COc1ccc(C(CCN2CCCC(C)C2)c2c(OC)cc(OC)c3c(C)cc(=O)oc23)cc1 (stereo unspecified)	14.3	-88.7*	-67.4	5.3	1.9	-0.9%
CCCCCCCCNS(=O)(=O)CCNCc1ccccc1	x	-18.1	5.2	x	x	x
CCCn1c(=O)c(-c2nc3ccccc3[nH]2)c(O)c2ccccc21	-1.1	-6.2	8.0	0.4	-8.8	15.5%
Cc1cc(OCC(=O)Nc2ccc(-c3nc4cc(Cl)ccc4o3)cc2)cc(C)c1Cl	5.5	x	4.1	-1.9	-1.9	x
COc1cc(NC(=O)c2ccco2)c(OC)cc1NC(=O)Nc1ccc(Cl)cc1	-44.2*	32.4	14.6	2.2	-5.0	11.1%
Fc1ccc(CSc2ncnc3scc(-c4ccccc4)c23)cc1	-12.9	-11.2	3.3	35.1*	-7.3	u
COc1ccc(C(CNC(=O)CCNS(=O)(=O)c2ccccc2)N2CCOCC2)cc1 (stereo unspecified)	x	-15.9	0.0	x	x	x
CC(C)(C)S(=O)N1Cc2cc(C(=O)N3CCOCC3)nc(-c3cccc(Br)c3)c2[C@H]1CCO (stereo partly specified)	x	9.3	3.4	x	x	x
O=C(Nc1ccc(Br)cc1)c1cccc(N2C(=O)C3C4CCC(C4)C3C2=O)c1 (stereo unspecified)	-39.5*	2.6	0.8	5.8	-5.5	u
Cc1ccc2c(c1)N(C(=O)CCC(=O)NCCCN1CCC(Cc3ccccc3)CC1)CCO2	-40.4*	u	-10.3	22.6	-10.8	u
OC(CN1CCC(Cc2ccccc2)CC1)C(F)(F)F (stereo unspecified)	0.7	-2.4	-8.6	3.4	-8.4	-6.0%
O=C(Nc1ccc(Cl)c(C(F)(F)F)c1)C1Cc2c(-c3ccc4c(c3)OCO4)ccnc2O1 (stereo unspecified)	x	-9.6	-6.2	x	x	x
COc1ccc(C2=NS(=O)(=O)N(C)C(C(=O)Nc3ccc(OC(F)(F)F)cc3)=C2)cc1	-37.1*	x	-10.7	4.0	-2.5	x
